# From PMC7862700, “An all-to-all approach to the identification of sequence-specific readers for epigenetic DNA modifications on cytosine”
# How the values were obtained:
# Assay in all cases: DAPPL (digital affinity profiling via proximity ligation, sequencing); 10 mM Tris-HCl pH 7.5, 50 mM NaCl, 1 mM DTT, 4% glycerol, room temperature, 30 min; GST-TFs on glutathione beads, 16-mer random dsDNA library, 0.1% formaldehyde crosslink after washing; high values mean tight binding
# FEV = target: T1, FEV (Homo sapiens, UniProt Q99581 1-238); settings: protein: recombinant; tags: N-terminal GST; dsDNA, one strand shown
# T1 sequence: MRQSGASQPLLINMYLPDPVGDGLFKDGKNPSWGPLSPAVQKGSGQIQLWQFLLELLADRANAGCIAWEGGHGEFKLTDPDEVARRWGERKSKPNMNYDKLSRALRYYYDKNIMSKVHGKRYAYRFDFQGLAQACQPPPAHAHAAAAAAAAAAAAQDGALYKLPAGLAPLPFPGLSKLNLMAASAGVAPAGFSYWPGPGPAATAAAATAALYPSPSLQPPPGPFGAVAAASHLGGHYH
# Method in brief: (§1)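 Beads coated with glutathione captured GST-fused human transcription factors that had been expressed in yeast, and the factors were then given DNA barcodes and pooled with a tag-only sample. The pools were incubated with 200 nmole of a random double-stranded 16-mer DNA library in Tris/NaCl/DTT/glycerol buffer for 30 min at room temperature, washed, crosslinked with 0.1% formaldehyde and proximity-ligated with BsaI/T4 ligase at 37 °C for 1 h. PCR amplification and Illumina NextSeq500 sequencing came last. Binding signal is each hexamer's read frequency for a factor divided by its frequency for the tag-only sample.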
# ETV5 = ETV5 (Homo sapiens, UniProt P41161 1-510); settings: protein: recombinant; tags: N-terminal GST; dsDNA, one strand shown
# Method in brief: as §1
# HSF1 = HSF1 (Homo sapiens, UniProt Q00613 1-529); settings: protein: recombinant; tags: N-terminal GST; chain copies: 3; dsDNA, one strand shown
# Method in brief: as §1
# SPIC = target: T2, SPIC (Homo sapiens, UniProt Q8N5J4 1-248); settings: protein: recombinant; tags: N-terminal GST; dsDNA, one strand shown
# T2 sequence: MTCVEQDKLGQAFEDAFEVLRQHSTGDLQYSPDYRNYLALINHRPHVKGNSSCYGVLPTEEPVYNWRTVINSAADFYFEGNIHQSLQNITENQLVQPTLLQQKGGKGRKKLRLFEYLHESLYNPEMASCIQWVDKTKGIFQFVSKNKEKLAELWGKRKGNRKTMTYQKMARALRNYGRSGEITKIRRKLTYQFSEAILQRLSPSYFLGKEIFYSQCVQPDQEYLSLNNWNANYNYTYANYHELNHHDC
# Method in brief: as §1
# ELF4 = ELF4 (Homo sapiens, UniProt Q99607 1-663); settings: protein: recombinant; tags: N-terminal GST; dsDNA, one strand shown
# Method in brief: as §1
# ELK4 = target: T3, ELK4 (Homo sapiens, UniProt P28324-2 1-405); settings: protein: recombinant; tags: N-terminal GST; dsDNA, one strand shown
# T3 sequence: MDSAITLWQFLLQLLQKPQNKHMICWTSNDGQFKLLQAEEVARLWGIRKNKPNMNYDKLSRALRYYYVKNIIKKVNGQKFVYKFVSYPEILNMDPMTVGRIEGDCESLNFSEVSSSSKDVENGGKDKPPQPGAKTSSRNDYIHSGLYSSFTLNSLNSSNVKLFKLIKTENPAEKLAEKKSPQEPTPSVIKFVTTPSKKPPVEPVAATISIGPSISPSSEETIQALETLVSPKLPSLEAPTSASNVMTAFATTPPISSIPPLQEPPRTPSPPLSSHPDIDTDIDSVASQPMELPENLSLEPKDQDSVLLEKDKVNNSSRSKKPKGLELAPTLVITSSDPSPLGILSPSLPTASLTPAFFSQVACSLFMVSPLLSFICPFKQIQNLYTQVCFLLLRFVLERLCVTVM
# Method in brief: as §1
# ETV2 = target: T4, ETV2 (Homo sapiens, UniProt O00321 1-342); settings: protein: recombinant; tags: N-terminal GST; dsDNA, one strand shown
# T4 sequence: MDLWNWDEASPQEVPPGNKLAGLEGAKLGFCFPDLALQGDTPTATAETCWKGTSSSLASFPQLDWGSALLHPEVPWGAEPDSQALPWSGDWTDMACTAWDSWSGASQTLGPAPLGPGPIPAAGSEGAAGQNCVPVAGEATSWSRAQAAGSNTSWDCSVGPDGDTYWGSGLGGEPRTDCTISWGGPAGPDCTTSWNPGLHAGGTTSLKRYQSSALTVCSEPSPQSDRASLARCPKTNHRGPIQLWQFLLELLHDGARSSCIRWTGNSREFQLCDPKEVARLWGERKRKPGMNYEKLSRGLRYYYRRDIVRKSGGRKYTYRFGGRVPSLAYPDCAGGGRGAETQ
# Method in brief: as §1
# ELF3 = target: T5, ELF3 (Homo sapiens, UniProt P78545 1-371); settings: protein: recombinant; tags: N-terminal GST; dsDNA, one strand shown
# T5 sequence: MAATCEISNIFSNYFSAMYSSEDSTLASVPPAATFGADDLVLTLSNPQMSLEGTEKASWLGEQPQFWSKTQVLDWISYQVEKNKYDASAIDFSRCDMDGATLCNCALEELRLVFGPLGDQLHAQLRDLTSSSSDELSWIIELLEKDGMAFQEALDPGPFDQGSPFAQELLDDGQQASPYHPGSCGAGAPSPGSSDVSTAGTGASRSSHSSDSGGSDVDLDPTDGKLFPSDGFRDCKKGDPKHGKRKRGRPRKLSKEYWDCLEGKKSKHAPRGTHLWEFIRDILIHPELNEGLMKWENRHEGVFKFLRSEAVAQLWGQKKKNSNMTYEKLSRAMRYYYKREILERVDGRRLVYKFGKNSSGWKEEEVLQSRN
# Method in brief: as §1
# CRX = CRX (Homo sapiens, UniProt O43186 1-299); settings: protein: recombinant; tags: N-terminal GST; dsDNA, one strand shown
# Method in brief: as §1
# ETV1 = ETV1 (Homo sapiens, UniProt P50549 1-477); settings: protein: recombinant; tags: N-terminal GST; dsDNA, one strand shown
# Method in brief: as §1
# ERF = target: T6, ERF (Homo sapiens, UniProt P50548 1-548); settings: protein: recombinant; tags: N-terminal GST; dsDNA, one strand shown
# T6 sequence: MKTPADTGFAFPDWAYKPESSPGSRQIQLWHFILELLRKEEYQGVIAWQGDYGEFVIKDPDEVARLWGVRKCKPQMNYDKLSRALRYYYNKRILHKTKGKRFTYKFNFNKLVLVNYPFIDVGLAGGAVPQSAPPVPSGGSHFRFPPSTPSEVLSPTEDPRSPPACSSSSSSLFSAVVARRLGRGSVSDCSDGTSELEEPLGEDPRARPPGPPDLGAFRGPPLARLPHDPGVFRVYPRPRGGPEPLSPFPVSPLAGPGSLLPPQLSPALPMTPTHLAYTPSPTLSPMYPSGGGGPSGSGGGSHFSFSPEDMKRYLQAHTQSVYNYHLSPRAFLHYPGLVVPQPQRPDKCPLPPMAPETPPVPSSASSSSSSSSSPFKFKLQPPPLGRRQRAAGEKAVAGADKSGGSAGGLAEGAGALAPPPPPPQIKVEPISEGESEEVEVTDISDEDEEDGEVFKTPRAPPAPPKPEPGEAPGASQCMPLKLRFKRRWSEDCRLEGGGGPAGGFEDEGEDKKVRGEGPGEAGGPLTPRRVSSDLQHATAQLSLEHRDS
# Method in brief: as §1
# ETV3L = target: T7, ETV3L (Homo sapiens, UniProt Q6ZN32 1-361); settings: protein: recombinant; tags: N-terminal GST; dsDNA, one strand shown
# T7 sequence: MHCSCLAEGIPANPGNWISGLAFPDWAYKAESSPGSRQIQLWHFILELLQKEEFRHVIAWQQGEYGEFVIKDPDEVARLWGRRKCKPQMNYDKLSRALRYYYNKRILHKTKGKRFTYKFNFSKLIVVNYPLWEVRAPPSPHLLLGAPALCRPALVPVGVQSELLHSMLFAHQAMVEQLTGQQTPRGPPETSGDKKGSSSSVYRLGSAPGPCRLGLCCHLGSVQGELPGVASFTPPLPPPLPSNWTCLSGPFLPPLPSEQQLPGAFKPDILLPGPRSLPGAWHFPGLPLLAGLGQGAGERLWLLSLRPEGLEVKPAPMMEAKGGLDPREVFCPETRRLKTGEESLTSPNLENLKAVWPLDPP
# Method in brief: as §1
# ETS2 = target: T8, ETS2 (Homo sapiens, UniProt P15036 1-469); settings: protein: recombinant; tags: N-terminal GST; dsDNA, one strand shown
# T8 sequence: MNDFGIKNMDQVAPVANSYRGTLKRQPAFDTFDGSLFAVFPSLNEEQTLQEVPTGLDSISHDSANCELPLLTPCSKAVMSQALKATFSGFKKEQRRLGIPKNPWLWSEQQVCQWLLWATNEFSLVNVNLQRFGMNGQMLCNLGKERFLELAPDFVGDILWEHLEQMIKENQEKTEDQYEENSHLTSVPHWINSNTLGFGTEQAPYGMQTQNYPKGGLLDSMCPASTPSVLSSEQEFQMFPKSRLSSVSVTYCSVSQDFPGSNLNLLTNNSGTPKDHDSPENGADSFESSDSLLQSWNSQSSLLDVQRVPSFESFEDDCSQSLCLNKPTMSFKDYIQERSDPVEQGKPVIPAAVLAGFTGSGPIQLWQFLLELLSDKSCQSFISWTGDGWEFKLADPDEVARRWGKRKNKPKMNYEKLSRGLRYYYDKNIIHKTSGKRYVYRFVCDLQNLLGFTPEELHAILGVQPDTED
# Method in brief: as §1
# SPDEF = target: T9, SPDEF (Homo sapiens, UniProt O95238 1-335); settings: protein: recombinant; tags: N-terminal GST; dsDNA, one strand shown
# T9 sequence: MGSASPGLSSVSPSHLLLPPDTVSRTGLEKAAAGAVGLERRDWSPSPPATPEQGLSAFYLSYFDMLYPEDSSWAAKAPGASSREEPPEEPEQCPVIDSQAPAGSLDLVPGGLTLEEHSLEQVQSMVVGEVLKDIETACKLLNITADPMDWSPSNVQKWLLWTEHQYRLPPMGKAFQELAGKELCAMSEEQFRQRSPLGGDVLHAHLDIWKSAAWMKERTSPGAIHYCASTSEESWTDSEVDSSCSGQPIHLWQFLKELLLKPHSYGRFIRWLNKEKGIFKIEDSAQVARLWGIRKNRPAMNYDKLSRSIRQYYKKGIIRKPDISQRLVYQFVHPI
# Method in brief: as §1
# ETV7 = target: T10, ETV7 (Homo sapiens, UniProt Q9Y603 1-341); settings: protein: recombinant; tags: N-terminal GST; dsDNA, one strand shown
# T10 sequence: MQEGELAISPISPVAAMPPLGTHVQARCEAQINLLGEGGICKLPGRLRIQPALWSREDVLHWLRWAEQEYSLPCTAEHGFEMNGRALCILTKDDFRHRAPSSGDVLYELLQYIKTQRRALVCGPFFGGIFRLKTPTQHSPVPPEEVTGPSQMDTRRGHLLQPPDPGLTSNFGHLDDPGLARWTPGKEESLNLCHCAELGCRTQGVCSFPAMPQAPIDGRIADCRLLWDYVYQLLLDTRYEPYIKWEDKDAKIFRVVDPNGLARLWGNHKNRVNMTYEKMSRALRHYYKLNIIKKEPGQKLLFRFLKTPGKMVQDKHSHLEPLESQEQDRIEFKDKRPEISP
# Method in brief: as §1
# ELF5 = target: T11, ELF5 (Homo sapiens, UniProt Q9UKW6-2 1-255); settings: protein: recombinant; tags: N-terminal GST; dsDNA, one strand shown
# T11 sequence: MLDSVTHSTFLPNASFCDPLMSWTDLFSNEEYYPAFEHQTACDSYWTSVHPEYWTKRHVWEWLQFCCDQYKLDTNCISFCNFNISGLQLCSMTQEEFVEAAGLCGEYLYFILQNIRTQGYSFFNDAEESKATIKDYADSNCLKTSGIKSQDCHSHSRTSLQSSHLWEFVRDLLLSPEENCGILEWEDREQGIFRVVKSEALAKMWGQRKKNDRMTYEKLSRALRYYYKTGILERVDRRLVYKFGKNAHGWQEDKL
# Method in brief: as §1
# ETV3 = target: T12, ETV3 (Homo sapiens, UniProt P41162-2 1-143); settings: protein: recombinant; tags: N-terminal GST; dsDNA, one strand shown
# T12 sequence: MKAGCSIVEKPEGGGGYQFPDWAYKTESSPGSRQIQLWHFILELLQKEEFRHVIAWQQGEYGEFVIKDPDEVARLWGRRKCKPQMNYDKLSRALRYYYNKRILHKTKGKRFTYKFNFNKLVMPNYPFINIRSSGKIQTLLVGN
# Method in brief: as §1
# ETV6 = ETV6 (Homo sapiens, UniProt P41212 1-452); settings: protein: recombinant; tags: N-terminal GST; dsDNA, one strand shown
# Method in brief: as §1
# Sequence of ETV5 (P41161 whole entry): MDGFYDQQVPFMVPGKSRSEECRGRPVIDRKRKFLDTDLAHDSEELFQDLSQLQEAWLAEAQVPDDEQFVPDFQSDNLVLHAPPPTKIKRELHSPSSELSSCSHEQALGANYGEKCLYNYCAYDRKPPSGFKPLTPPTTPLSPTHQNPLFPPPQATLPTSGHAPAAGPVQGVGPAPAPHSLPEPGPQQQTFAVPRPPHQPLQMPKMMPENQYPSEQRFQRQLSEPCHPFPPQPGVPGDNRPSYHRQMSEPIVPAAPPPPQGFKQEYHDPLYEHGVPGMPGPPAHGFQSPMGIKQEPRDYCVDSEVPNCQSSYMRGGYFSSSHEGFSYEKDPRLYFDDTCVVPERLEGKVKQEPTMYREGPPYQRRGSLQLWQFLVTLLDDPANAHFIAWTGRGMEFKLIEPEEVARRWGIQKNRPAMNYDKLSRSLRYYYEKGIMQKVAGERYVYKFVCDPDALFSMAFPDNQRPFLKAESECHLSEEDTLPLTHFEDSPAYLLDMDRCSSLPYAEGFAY
# Sequence of ETV1 (P50549 whole entry): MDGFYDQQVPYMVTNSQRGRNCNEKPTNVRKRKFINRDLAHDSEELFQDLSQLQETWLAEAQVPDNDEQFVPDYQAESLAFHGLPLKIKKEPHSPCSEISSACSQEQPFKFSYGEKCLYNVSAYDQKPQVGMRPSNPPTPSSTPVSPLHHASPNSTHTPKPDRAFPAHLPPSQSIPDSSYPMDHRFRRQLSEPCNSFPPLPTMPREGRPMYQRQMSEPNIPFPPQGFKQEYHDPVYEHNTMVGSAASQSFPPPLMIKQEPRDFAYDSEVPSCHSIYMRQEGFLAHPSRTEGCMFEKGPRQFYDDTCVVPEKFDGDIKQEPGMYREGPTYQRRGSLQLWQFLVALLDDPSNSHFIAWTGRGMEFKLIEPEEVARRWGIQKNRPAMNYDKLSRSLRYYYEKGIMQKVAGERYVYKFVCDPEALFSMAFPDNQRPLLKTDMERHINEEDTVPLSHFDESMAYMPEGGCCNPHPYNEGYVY
# Sequence of HSF1 (Q00613 whole entry): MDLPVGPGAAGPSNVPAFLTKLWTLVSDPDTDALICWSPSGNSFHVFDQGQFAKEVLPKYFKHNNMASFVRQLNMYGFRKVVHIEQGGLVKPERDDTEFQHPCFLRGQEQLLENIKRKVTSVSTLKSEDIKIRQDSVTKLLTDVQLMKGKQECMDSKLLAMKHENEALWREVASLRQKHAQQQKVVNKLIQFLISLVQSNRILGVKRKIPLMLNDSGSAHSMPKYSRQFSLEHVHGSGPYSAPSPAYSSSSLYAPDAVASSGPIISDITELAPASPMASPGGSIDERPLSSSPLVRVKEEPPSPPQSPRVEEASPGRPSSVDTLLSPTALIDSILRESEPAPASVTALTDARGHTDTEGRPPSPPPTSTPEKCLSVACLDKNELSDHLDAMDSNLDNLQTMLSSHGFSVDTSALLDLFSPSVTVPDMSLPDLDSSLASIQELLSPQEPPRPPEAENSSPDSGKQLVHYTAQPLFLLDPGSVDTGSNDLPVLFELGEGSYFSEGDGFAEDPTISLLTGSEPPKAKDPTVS
# Sequence of ELF4 (Q99607 whole entry): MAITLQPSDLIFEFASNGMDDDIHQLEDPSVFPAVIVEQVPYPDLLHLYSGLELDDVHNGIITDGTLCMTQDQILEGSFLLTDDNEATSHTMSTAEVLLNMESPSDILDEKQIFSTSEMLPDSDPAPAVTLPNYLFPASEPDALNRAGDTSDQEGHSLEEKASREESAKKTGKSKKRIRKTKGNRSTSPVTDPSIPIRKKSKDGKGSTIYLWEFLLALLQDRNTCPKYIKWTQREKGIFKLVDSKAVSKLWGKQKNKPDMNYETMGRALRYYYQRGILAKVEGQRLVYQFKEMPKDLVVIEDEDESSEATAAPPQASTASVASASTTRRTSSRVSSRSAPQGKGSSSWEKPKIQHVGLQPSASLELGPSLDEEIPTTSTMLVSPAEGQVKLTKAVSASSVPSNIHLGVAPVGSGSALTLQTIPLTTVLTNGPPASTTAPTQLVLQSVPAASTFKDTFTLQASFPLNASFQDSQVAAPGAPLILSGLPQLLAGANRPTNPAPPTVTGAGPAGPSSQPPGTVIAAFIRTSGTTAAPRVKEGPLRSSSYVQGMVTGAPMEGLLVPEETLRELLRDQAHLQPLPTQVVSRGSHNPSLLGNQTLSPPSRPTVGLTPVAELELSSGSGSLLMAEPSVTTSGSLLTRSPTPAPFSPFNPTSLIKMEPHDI
# Sequence of ETV6 (P41212 whole entry): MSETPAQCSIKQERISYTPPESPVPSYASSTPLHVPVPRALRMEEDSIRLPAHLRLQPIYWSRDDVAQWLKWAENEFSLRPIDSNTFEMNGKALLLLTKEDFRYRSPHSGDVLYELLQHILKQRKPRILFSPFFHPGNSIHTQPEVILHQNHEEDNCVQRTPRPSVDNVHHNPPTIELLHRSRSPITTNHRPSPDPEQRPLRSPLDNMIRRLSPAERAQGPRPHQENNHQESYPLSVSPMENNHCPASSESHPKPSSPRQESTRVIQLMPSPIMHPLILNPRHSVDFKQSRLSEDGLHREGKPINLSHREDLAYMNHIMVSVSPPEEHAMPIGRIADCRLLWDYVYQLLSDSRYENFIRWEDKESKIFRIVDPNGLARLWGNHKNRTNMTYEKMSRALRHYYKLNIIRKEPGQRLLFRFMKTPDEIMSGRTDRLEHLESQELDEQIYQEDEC
# Sequence of CRX (O43186 whole entry): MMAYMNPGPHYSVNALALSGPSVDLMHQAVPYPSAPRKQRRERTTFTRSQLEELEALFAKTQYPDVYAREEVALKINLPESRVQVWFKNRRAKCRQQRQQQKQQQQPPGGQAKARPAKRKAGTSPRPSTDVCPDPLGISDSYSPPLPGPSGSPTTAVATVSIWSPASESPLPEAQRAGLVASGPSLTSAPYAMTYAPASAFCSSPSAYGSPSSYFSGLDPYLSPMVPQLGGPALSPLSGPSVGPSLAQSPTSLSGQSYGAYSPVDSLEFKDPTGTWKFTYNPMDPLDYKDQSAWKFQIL
sequence,measurement,setting,value
TACGGC,binding signal,FEV,"1.15 fold enrichment (6-mer frequency, TF over GST control)"
same,binding signal,ETV5,"1.15 fold enrichment (6-mer frequency, TF over GST control)"
same,binding signal,HSF1,"1.02 fold enrichment (6-mer frequency, TF over GST control)"
same,binding signal,SPIC,"1.05 fold enrichment (6-mer frequency, TF over GST control)"
same,binding signal,ELF4,"1.28 fold enrichment (6-mer frequency, TF over GST control)"
same,binding signal,ELK4,"1.19 fold enrichment (6-mer frequency, TF over GST control)"
same,binding signal,ETV2,"1.12 fold enrichment (6-mer frequency, TF over GST control)"
same,binding signal,ELF3,"1.14 fold enrichment (6-mer frequency, TF over GST control)"
same,binding signal,CRX,"1.2 fold enrichment (6-mer frequency, TF over GST control)"
same,binding signal,ETV1,"1.14 fold enrichment (6-mer frequency, TF over GST control)"
same,binding signal,ERF,"1.32 fold enrichment (6-mer frequency, TF over GST control)"
same,binding signal,ETV3L,"1.26 fold enrichment (6-mer frequency, TF over GST control)"
same,binding signal,ETS2,"1.22 fold enrichment (6-mer frequency, TF over GST control)"
same,binding signal,SPDEF,"1.18 fold enrichment (6-mer frequency, TF over GST control)"
same,binding signal,ETV7,"1.13 fold enrichment (6-mer frequency, TF over GST control)"
same,binding signal,ELF5,"1.2 fold enrichment (6-mer frequency, TF over GST control)"
same,binding signal,ETV3,"1.21 fold enrichment (6-mer frequency, TF over GST control)"
same,binding signal,ETV6,"1.2 fold enrichment (6-mer frequency, TF over GST control)"
